Screens deposited in PubChem by The Scripps Research Institute Molecular Screening Center.
CHO-K1 Ca antag: counter-screen for M1 antagonists: effect in parental CHO-K1 cells | ATP-induced calcium, Fluo-8 fluorescence | inhibition, % at 3 µM | 360,000 compounds, 0.6% hits;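 active means inhibition above a per-plate cutoff, the plate's mean sample inhibition plus 3 SD, cut at about 24% in these data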
CHRM1 antagonist: antagonists of human M1 muscarinic receptor. P11229. CHO-K1 hM1, Fluo-8 calcium fluorescence, ACh EC80 antagonist. inhibition, % at 3 µM. 360,000 compounds, 1.3% hits. AID 588852;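 active means percent inhibition above its own plate's cutoff, namely the mean of that plate's compound wells plus 3 SD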;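 further: peak over basal fluorescence ratio during 140 s after agonist addition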
Target sequence (P11229 whole entry, looked up): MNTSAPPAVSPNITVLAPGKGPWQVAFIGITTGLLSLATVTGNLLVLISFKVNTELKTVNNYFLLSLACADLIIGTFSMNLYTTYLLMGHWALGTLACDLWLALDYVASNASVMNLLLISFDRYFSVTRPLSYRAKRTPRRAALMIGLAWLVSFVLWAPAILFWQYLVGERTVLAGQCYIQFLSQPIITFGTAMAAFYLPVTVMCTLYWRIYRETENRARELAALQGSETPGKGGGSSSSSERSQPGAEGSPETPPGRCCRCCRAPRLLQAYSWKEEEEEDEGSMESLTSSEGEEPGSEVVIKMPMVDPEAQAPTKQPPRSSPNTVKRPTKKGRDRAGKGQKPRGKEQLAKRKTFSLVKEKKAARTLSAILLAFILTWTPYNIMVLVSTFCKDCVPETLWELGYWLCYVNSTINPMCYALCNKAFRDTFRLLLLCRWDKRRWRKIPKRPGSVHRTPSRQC
M1 PAM parental: counter-screen for M1 PAMs: effect in parental CHO-K1 cells | ATP EC20, Fluo-8 calcium fluorescence; 0% at ATP EC20, 100% at ATP max | 360,000 compounds, 0.02% hits | activation, % at 3 µM;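 active means activation above the run cutoff, the mean activation of all test compounds plus 3 SD, cut at about 40% in these data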;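 further: peak over basal fluorescence ratio in a 140 s read after ATP addition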
CHRM1 agonist: agonists of human M1 muscarinic receptor. 360,000 compounds, 0.33% hits. P11229. CHO-K1 hM1, Fluo-8 calcium fluorescence, agonist mode; 0% DMSO, 100% acetylcholine EC100. activation, % at 3 µM. AID 588814;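 active means activation above the run's mean compound activation plus 3 SD, cut at about 16% in these data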;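 further: peak over basal fluorescence ratio within a 140 s kinetic read after compound addition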
M1 PAM: potentiates human M1 receptor response to acetylcholine | activation, % at 3 µM | CHO-K1 hM1, Fluo-8 calcium fluorescence, ACh EC20; 0% = ACh EC20, 100% = maximal ACh | P11229 | 360,000 compounds, 0.088% hits; in the data active means activation above about 19%, passing the limit was not always enough
CHO-K1 Ca ag: M1 agonist counterscreen hit in parental CHO-K1 cells | Fluo-8 calcium fluorescence; scaled to maximal ATP response, vehicle zero | 360,000 compounds, 0.48% hits | activation, % at 3 µM; in the data active means activation above about 15%;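 further: untransfected CHO-K1 host cells lacking M1 receptor as counterscreen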
Large screens that a line does not name were inactive. Hits are enriched below; roughly 2.3% of the tested compounds scored in any of these assays.

N=c1ccn(Cc2cccc(F)c2)cc1	CHRM1 antagonist 41.7
COc1cccc(C(=O)Nc2ccc(NC(=O)C3CC=CCC3C(=O)O)cc2)c1 (stereo not given)	none
CN(C)CCNc1nc(-c2ccccc2CO)c2sccc2n1	CHRM1 antagonist 74
Cn1c(N)c(C(=O)CSc2nc(N)cc(N)n2)c(=O)n(C)c1=O	none
COc1ccc(NCC(=O)Nc2cccc(C(F)(F)F)c2)cc1S(=O)(=O)N1CCOCC1	none
CCCOc1ccc(C(=O)N2CCCC2C(=O)O)cc1 (stereo not given)	M1 PAM 27.8
CCN1CCN(c2ncnc3c2c(-c2ccccc2)cn3-c2ccc(F)cc2)CC1	none
O=C(NCCN1CCN(S(=O)(=O)c2ccc(F)cc2)CC1)C(=O)NCc1ccccc1	CHO-K1 Ca antag 24.0
COc1ccccc1N(C)S(=O)(=O)c1ccc(C(=O)Nc2cccc(S(=O)(=O)N3CCOCC3)c2)cc1	CHRM1 antagonist 38
CCOC(=O)C(=NO)C1=CSC2=NNC(C)(C)N12	none
COc1ccc(NC(=O)Nc2ccc3c(c2)N(C)C(=O)CS3)cc1OC	none
CCOc1cc2c3c(c1)C1(C(=O)N3C(C)(C)C=C2C)C(C#N)=C(N)Oc2cc(O)ccc21 (stereo not given)	CHO-K1 Ca antag 29
CCN1CCN(c2ccc(NC(=O)c3ccc(OC)c(S(=O)(=O)N4CCCC4)c3)cc2)CC1	none
CCCN1C(=O)/C(=C/c2ccc(OCC(=O)OCC)cc2)NC1=S	none
CN(C(=O)Cn1nnc(-c2ccccc2)n1)C1CCS(=O)(=O)C1 (stereo not given)	none
COc1cc(CNCCNC(=O)c2nonc2N)ccc1OCc1ccc(Cl)nc1	CHO-K1 Ca ag 20
CCCCn1nnnc1C(c1ccccc1OC(F)(F)F)N1CCN(C/C=C/c2ccccc2)CC1 (stereo not given)	none
CCc1ccc(Cn2nnc(C(=O)Nc3ccc(OC)cc3OC)c2N)cc1	CHRM1 agonist 24.8
CCN(CCc1ccccc1)c1ccc2c(c1)C1CC2CCN1Cc1ccccc1 (stereo not given)	none
FC(F)Oc1ccc(-c2c[n+]3c(n2-c2ccccc2)CCCCC3)cc1	none
O=C(CN1CCN(C(=O)C2CCCO2)CC1)Nc1ccc(F)cc1 (stereo not given)	none
CC1=Nc2ccccc2/C1=C/c1nc(-c2ccc(C)s2)oc1O	none
Cc1ccc(/C=C(\NC(=O)c2ccccc2)C(=O)NCCN2CCOCC2)o1	CHO-K1 Ca antag 24
CCCc1cc(=O)[nH]c(SCC(=O)NC(=O)NC2CCCC2)n1	none
CCCC(=O)N1CCC1(C)C(=O)NCc1ccccc1SC (stereo not given)	none
CC(C)C[C@H](NC(=O)c1nc[nH]c1C(=O)NCCCCCNC(=O)OC(C)(C)C)C(=O)OC(C)(C)C	CHRM1 antagonist 60.5
NC(=O)CC(NC(=O)c1cccc(Br)c1)c1ccc(NC2CCCCCCC2)c([N+](=O)[O-])c1 (stereo not given)	none
CCC(=O)N(Cc1cc(=O)[nH]c2ccccc12)c1cccc(C)c1	CHRM1 antagonist 65
CC(Oc1ccccc1)C(=O)OCC(=O)Nc1sccc1C(N)=O (stereo not given)	CHRM1 antagonist 39.7
COCCn1c(C)cc(/C=C(\C#N)C(=O)OCC(=O)Nc2ccc(S(N)(=O)=O)cc2)c1C	none
CC(C)CCN(C(=O)c1cn2ccccc2n1)c1c(N)n(Cc2ccccc2)c(=O)[nH]c1=O	none
COc1ccc(CNC(=O)CCNC(=O)C2CCN(S(=O)(=O)c3ccc(OC)cc3)CC2)cc1	M1 PAM 27
O=C(CSc1ccc(Br)cc1)Nc1ccccc1N1CCOCC1	none
Nc1ccc2nc3c(=O)n(C4CCCCC4)c(=O)[nH]c3nc2c1	CHO-K1 Ca antag 29.9, CHRM1 agonist 99.7, CHO-K1 Ca ag 95.3
CC(Sc1nnc(-c2cccs2)n1-c1ccccc1)C(=O)NCc1ccc2c(c1)OCO2 (stereo not given)	CHO-K1 Ca antag 24.0
Cc1c(O)ccc2c(-c3ccccc3)cc(=O)oc12	none
COc1cccc(OC)c1C(=O)Nc1cccc(S(=O)(=O)Nc2ccccc2Cl)c1	none
C[C@H]1CN([C@@H](C)CO)C(=O)c2cccc(NC(=O)Nc3ccc(C(F)(F)F)cc3)c2O[C@H]1CN(C)C	M1 PAM 27
CC(C)(C)NCC(O)(c1ccc(Cl)cc1)c1ccc(Cl)cc1	none
O=C(Nc1cccc(-c2nc3ncccc3o2)c1)c1cc2ccccc2o1	CHO-K1 Ca antag 25.9
O=C(COc1ccc2c3c(c(=O)oc2c1)CCC3)N[C@@H](Cc1ccccc1)C(=O)O	none
Cc1ccccc1NC(=O)CSc1nn2c(=O)c(C)nnc2s1	none
CCNCC(=O)N1c2ccccc2CCc2ccc(NC(=O)OC(C)C)cc21	none
CC(C)(C)OC(=O)C[C@H]1C/C=C\C[C@H](CC(=O)N[C@H](CO)Cc2ccccc2)C(=O)N2CCC[C@H]2COC1=O	none
O=C(Nc1ccc(F)cc1)Nc1cnccn1	none
CCOC(=O)C1=C[C@@H](C(C)(C)C)N(S(=O)(=O)c2ccc(C)cc2)[C@H]1c1ccc(C)cc1	none
CCCCCCCCCC1(CC(=O)OCC)SCCN1C(N)=O (stereo not given)	none
CCOC(=O)C1CCCN(Cc2cc(OC)c(O)c(OC)c2)C1 (stereo not given)	CHRM1 agonist 42.1
CCOc1ccc(CNC(=S)NCc2ccc(OCC)cc2)cc1	none
CCCCN1C(=O)C(CC(=O)NC2CCCCC2)CC(C(=O)N(CC)CC)=C1C (stereo not given)	none
COc1ncc(-c2c(-c3ccccc3OC)sc3ccccc23)cn1	none (no result: CHRM1 antagonist, CHRM1 agonist, M1 PAM)
CCOc1ccccc1N1CCN(CC(=O)Nc2ccnn2C2CCCC2)CC1	none
CCOC(=O)C1=CN(Cc2cccc(-c3ccc4c(c3)OCO4)c2)S(=O)(=O)N(C)C1C (stereo not given)	none
COC(=O)C1CCN(S(=O)(=O)c2cc3c4c(c2)CCN4C(=O)CC3)CC1	none
CO/N=C/c1ccc(N2CCN(C(=O)c3ccc(Cl)cc3Cl)CC2)c([N+](=O)[O-])c1	CHRM1 antagonist 24
CCOc1cccc(=O)c2c(C)n(Cc3ccccc3)c(C)c12	CHO-K1 Ca ag 23
CC(C)(C)OC(=O)NCc1ccc(CNC(=O)c2nc[nH]c2C(=O)NCc2ccc(CNC(=O)OC(C)(C)C)cc2)cc1	CHO-K1 Ca antag 29.1
CC(C)CC(=O)NC(Nc1ccc([N+](=O)[O-])cc1)C(Cl)(Cl)Cl (stereo not given)	CHO-K1 Ca ag 16
COc1ccc(C(=O)N2CCC(C(=O)Nc3ccccc3OC)CC2)cc1	none
